The structures appear in SMILES notation. In all, about 2,400 compounds went through this assay and about 580 (24%) were called active. A selection follows. A number with no mark means an inactive call.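 The calls were made as follows: active = activity change at or above the mean plus 3 SD of buffer wells without dofetilide, per plate; inactive = the rest.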

Sequence of Potassium voltage-gated channel subfamily KQT member 2 (Rattus norvegicus) (O88943 whole entry, looked up): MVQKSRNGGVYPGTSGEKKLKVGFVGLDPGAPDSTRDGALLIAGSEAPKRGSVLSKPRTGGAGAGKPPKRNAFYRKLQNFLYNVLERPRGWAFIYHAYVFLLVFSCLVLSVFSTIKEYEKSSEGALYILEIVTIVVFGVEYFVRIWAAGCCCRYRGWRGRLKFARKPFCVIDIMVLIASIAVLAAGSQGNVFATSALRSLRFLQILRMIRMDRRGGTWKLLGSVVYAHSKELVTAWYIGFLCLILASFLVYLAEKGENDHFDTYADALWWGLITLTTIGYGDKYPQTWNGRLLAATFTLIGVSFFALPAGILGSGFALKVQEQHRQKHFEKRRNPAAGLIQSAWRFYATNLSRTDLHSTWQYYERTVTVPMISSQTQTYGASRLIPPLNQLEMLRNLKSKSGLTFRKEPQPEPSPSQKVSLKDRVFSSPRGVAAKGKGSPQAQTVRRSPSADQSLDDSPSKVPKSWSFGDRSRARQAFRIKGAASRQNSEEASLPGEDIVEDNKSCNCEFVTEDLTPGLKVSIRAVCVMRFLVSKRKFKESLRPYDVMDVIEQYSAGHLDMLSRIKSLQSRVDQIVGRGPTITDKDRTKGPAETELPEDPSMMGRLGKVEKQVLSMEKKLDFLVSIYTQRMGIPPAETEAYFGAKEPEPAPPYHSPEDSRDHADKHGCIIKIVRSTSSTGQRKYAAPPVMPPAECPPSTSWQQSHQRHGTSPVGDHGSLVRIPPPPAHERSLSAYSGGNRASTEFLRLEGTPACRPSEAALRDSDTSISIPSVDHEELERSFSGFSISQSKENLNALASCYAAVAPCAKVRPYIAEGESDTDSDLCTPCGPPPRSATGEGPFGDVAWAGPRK

This assay has as its target Potassium voltage-gated channel subfamily KQT member 2 (Rattus norvegicus) (UniProt O88943). In words: rat KCNQ2 channel activation by compounds alone, confirmation, counter-screen for hERG block protector project, cell-based, CHO, FluxOR thallium flux (AID 1942).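 Also: normalized value minus buffer-control mean plus three SD of buffer wells.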 The note with it: CHO-KCNQ2 cells, FluxOR thallium flux fluorescence; at 10 µM; stronger effect = higher value.
On to `C=CCNC(=O)c1onc(CSc2ccc(OC)cc2)c1C(=O)O`, for which the activity change, less the hit threshold is -16.5%.

For `Cc1ccc(S(=O)(=O)N2C(=O)/C(=C3\SC(=S)NC3=O)c3ccccc32)cc1`, the activity change, less the hit threshold was -14.4%. In the case of `CC(C)(C)C(=O)NC(=S)N1CCOCC1`, the activity change, less the hit threshold was -8%. For the molecule `Cc1ccccc1NC1=NC(=S)N(c2ccccc2)C12CCCCC2`, the activity change, less the hit threshold was 11.4% (active).

For `CC(C)OC(=O)c1c2nc3ccccc3nc2n2c1[nH]c(=O)c1ccccc12`, the activity change, less the hit threshold was 83.4% (active). Then `Cc1ccc(NC(=O)CCc2nc3sc4c(c3c(=O)[nH]2)CCCC4)c(Br)c1`, with -14.8%; and `CC(C)C(O)(C#CCN1CCCC1)c1ccccc1` (stereo not drawn), with -11.8%. On to `COc1ccc(NC(=O)C(=O)NNC(=O)COc2ccc(Cl)cc2)c(OC)c1`, for which the activity change, less the hit threshold was 15.6% (active). Regarding `O=C(Nc1cccc2[nH]ncc12)c1ccc(F)cc1`, the activity change, less the hit threshold is -24.7%. As for `COCC1CCCN(C(=O)c2ccc3oc(C(C)C)nc3c2)C1` (stereo not drawn), the activity change, less the hit threshold is -11.7%. In the case of `CCOc1ccc(CC(C(N)=O)C(N)=O)cc1`, the activity change, less the hit threshold was -21.3%. In the case of `O=C(NC(=S)N1CCN(c2ccccc2)CC1)c1ccccc1`, the activity change, less the hit threshold is 11.4% (active). With `O=C(CSc1nc2ccccc2o1)NCc1n[nH]c(=O)c2ccccc12`, the activity change, less the hit threshold is -12.3%. Then `O=S(=O)(Nc1ccc(O)c2ccccc12)c1ccc(F)cc1`, with -19.8%. Under `Cc1cc(C(=O)Nc2cccc3ccccc23)c(C)o1` stands -28.1%; under `CC(C)C(=O)Nc1ccc2c(c1)Cc1cc(NC(=O)C(C)C)ccc1-2`, -17.9%; under `N#Cc1ccc(-c2nc3cc(Cl)ccc3c(=O)n2O)cc1`, 1.6% (active). Regarding `O=C(Nc1nc(=O)c2ccccc2s1)c1ccc(Cl)cc1`, the activity change, less the hit threshold was -5.6%. As for `Cc1cc(S(=O)(=O)N2CCOCC2)ccc1OCC(=O)NCc1ccco1`, the activity change, less the hit threshold is -12.9%. Under `CSc1nsc(SCC(=O)Nc2ccccc2C(=O)O)n1` stands -13%; under `O=C(Nc1cccnc1)c1ccc(COc2ccccc2Br)o1`, -13.5%. Consider `O=C(CSc1nc(-c2ccccc2)nc2ccc(F)cc12)Nc1cccc(C(=O)O)c1`, for which the activity change, less the hit threshold is -4.9%.

Take `CCN(CC)S(=O)(=O)c1cc(OC)ccc1N=Nc1ccc(O)c2ncccc12`: the activity change, less the hit threshold was 44.8% (active).

Turning to `CC(/C=C1\SC(=S)N(NS(=O)(=O)c2ccc(C)cc2)C1=O)=C\c1ccccc1`, the activity change, less the hit threshold was 8.8% (active). As to `CCC(NS(=O)(=O)c1cn(C)nc1C)c1ccccc1` (stereo not drawn), the activity change, less the hit threshold was -7.9%. Turning to `Cc1nn(C)cc1C(=O)Nc1ccc2c(c1)OCCO2`, the activity change, less the hit threshold is -19.7%.

In the case of `CCCc1nnc(NC(=O)CN2CCOCC2)s1`, the activity change, less the hit threshold is -18.7%. Under `CN1C(=O)C2(OCC(C)([N+](=O)[O-])CO2)c2ccccc21` (stereo not drawn) stands -9.8%; under `O=C(N/N=C/c1ccccn1)c1sc2ccccc2c1Cl`, 27.4% (active).

Take `Cc1ccccc1OCC(=O)N=Nc1c(O)n(C)c2ccccc12`: the activity change, less the hit threshold was -2.4%. Under `CC(C)OC(=O)c1c(NC(=O)c2ccco2)sc2c1CCCCC2` stands -27.5%. On to `O=C1N2CCSC2=NC1(NS(=O)(=O)c1ccccc1)C(F)(F)F` (stereo not drawn), for which the activity change, less the hit threshold is -12%. Then `CCOC(=O)c1c(NS(=O)(=O)Cc2ccccc2)sc2c1CCCC2`, with 32.5% (active). For the molecule `CCC(C)N(C(=O)CSc1nnc(NC(C)C)s1)C1CCS(=O)(=O)C1` (stereo not drawn), the activity change, less the hit threshold is -15.4%. As for `CSc1nc(C)c2c(n1)N(c1ccc(C(C)C)cc1)CC2`, the activity change, less the hit threshold is -17.3%. With `S=c1[nH]c2cc(Cl)ccc2s1`, the activity change, less the hit threshold was 106% (active).

Take `CCOC(=O)N1CCN(C(=O)c2ccc(Cl)c(S(=O)(=O)Nc3ccccc3)c2)CC1`: the activity change, less the hit threshold was -3.5%. Then `Cc1cc(=O)[nH]c(SCC(=O)Nc2ccccc2C#N)c1C#N`, with -14.5%; and `O=C(O)c1cc(/C=N\O)ccc1OCc1ccccc1`, with -16.1%. Under `COc1ccc2[nH]c3c(=O)n(CCN4CCOCC4)cnc3c2c1` stands -15.3%; under `CCOc1ccccc1Nc1nc(-c2sc(C)nc2C)cs1`, -22%; under `O=c1c(-c2ccccc2)[n+]([O-])c2ccccc2n1O`, -16.2%.

As to `CS(=O)(=O)N1CCC(C(=O)Nc2c(F)cccc2F)CC1`, the activity change, less the hit threshold is -11.1%. Turning to `COC(=O)C1=C(C)NC2=C(C(=O)CCC2)C1c1ccc(-c2ccsc2C(=O)OC)o1` (stereo not drawn), the activity change, less the hit threshold was 53.7% (active).

Take `CS(=O)(=O)c1sc(C(=O)NC(=S)Nc2ccc(OC(F)(F)F)cc2)c2c1C=CCC2`: the activity change, less the hit threshold is -11%. Then `O=S(=O)(Nc1nc(-c2sccc2Cl)cs1)c1cc(Cl)ccc1Cl`, with 105% (active); and `Cc1ccc(NC(=O)c2ccc3c(c2)CCN3S(C)(=O)=O)c(C)c1`, with -23.2%; and `O=C(NC(=S)Nc1ccccn1)c1cc(-c2ccccc2)nc2ccccc12`, with -12%. As for `C=CCn1c(-c2cc(-c3ccc(C)cc3)nc3ccccc23)n[nH]c1=S`, the activity change, less the hit threshold is -9.8%.

As to `CC(C)N1CC(C(=O)Nc2ccc(Cl)c(Cl)c2)CC1=O` (stereo not drawn), the activity change, less the hit threshold was -15.3%. Turning to `CC1=CC(=O)C(C(C)C)=CC1=NC(=O)c1ccc(C)cc1`, the activity change, less the hit threshold was -15.5%. Under `Cc1cc(C(=O)NNC2CC(=O)N(c3ccc4ccccc4c3)C2=O)c(C)o1` (stereo not drawn) stands -17.4%; under `CN(C)C(=O)c1ccc(NC(=O)c2cncc(Br)c2)cc1`, -12%; under `O=C(O)Cc1ccc(NC(=O)C2CC=CCC2C(=O)O)cc1` (stereo not drawn), -17.7%. Regarding `CC1CCN(C(=S)NC(=O)c2ccc(C(C)(C)C)cc2)CC1`, the activity change, less the hit threshold was 10.7% (active).

On to `CCC(C)(C)NC(=O)c1ccc(Sc2nncn2C)c([N+](=O)[O-])c1`, for which the activity change, less the hit threshold was -20.1%. Then `O=C(N/N=C\c1coc2ccccc2c1=O)c1ccco1`, with -15.7%; and `COc1ccc(C2N=C(c3ccccc3)C(C)(C)N2O)cc1` (stereo not drawn), with -18.6%. For the molecule `COc1ccc(NC(=O)c2cn(-c3ccccc3)nc2-c2ccncc2)cc1`, the activity change, less the hit threshold was -9.7%. Turning to `O=C(CSc1cccc[n+]1[O-])C12CC3CC(CC(C3)C1)C2`, the activity change, less the hit threshold was -11.8%. For the molecule `CN(C)c1ccc(N=Nc2ccc(C(=O)O)cc2)cc1`, the activity change, less the hit threshold was -18.5%. In the case of `COc1ccc(-c2nc(=S)c3c([nH]2)Oc2ccc(C)cc2C3)cc1O`, the activity change, less the hit threshold was -18.3%. As for `O=C(CSc1nnc(-c2ccncc2)o1)c1cccc([N+](=O)[O-])c1`, the activity change, less the hit threshold was -29.3%. Then `O=c1c2cc(Br)ccc2nc(-c2cccc(Cl)c2)n1O`, with 111% (active); and `Cc1onc(-c2ccccc2Cl)c1C(=O)NC(=S)Nc1ccc(C(C)C)cc1`, with -9%; and `COc1ccc(N(CC(=O)NCc2cccnc2)S(=O)(=O)c2ccccc2[N+](=O)[O-])c(OC)c1`, with -23.8%. Then `CCOc1ccc2nc(N3C(=O)/C(=C/c4ccc(Cl)cc4)NC3=S)sc2c1`, with -21.3%; and `CCCn1c(=S)[nH]c2sc3c(c2c1=O)CCCC3`, with 72% (active). Then `COc1cc(S(=O)(=O)NCC2COCCO2)ccc1-n1cnnn1` (stereo not drawn), with -13.9%; and `Cn1ncc2c(NNC(=O)c3ccc(O)cc3)ncnc21`, with -24.5%; and `Cc1ccc2c(c1)C1CN(C)CCC1N2C(=S)NC(=O)c1ccc(Br)cc1` (stereo not drawn), with -7%.

In the case of `COCCn1c(=S)[nH]c2sc3c(c2c1=O)CCC(C)C3` (stereo not drawn), the activity change, less the hit threshold was 51.5% (active). Under `O=C(CCN1C(=O)/C(=C/c2cccs2)SC1=S)Nc1cccc(C(=O)O)c1` stands -22.7%; under `COc1cc(OC)cc(-c2nc3ccccc3c(=O)n2OC(=O)c2ccc(Br)cc2)c1`, -12.9%. Then `Cc1ccc(C(C)C)cc1S(=O)(=O)NC1CC(C)(C)NC(C)(C)C1`, with -26%. Under `COc1cc(/C=N/n2cnc3scc(-c4cccs4)c3c2=O)cc(OC)c1OC` stands -21%; under `CCc1ccc2c(c1)c(N=NC1=NC(=O)CS1)c(O)n2CC`, 26.5% (active); under `COc1ccc(C(=O)NN/C(C)=C/C(=O)c2ccccc2)cc1`, -25.7%.

Regarding `COC(=O)c1sc(NC(=S)NC(=O)c2ccccc2C)nc1C`, the activity change, less the hit threshold was 26.5% (active). Take `S=c1[nH]c(-c2cccs2)cn1-c1ccccc1`: the activity change, less the hit threshold is -6.4%. Consider `CC(C)Oc1c(Cl)cc(CNC(C)(C)CO)cc1Cl`, for which the activity change, less the hit threshold is -18.3%.

On to `O=c1[nH]c(C(Cl)(Cl)Cl)nc2ccc3ccccc3c12`, for which the activity change, less the hit threshold is 15.1% (active). Then `Clc1ccc(Nc2ccc(Cl)nn2)cc1`, with 7.4% (active); and `O=C1C=C(Nc2cccc3cccnc23)c2ccccc2C1=O`, with -8.1%; and `CCCCN(C(=O)CNC(=O)c1cccs1)C(C(=O)NC1CCCC1)c1ccncc1` (stereo not drawn), with -7.8%.

Regarding `CCOC(=O)NC(=S)Nc1ccc(C(C)(C)C)cc1`, the activity change, less the hit threshold is 1% (active). As to `C=CCNC(=S)Nc1sc2c(c1C(=O)OCC)CC(C)(CC)OC2` (stereo not drawn), the activity change, less the hit threshold was 15.9% (active). Then `COc1ccc(C(=O)CC(=O)C(=O)Nc2ccccc2Cl)cc1`, with 44.4% (active); and `Cc1ccc2nc(NC(=S)NC(=O)c3ccco3)sc2c1`, with -6.5%; and `Cc1ccccc1NC1=C/C(=N\S(=O)(=O)c2ccc(C(=O)O)cc2)c2ccccc2C1=O`, with 10% (active).

Consider `CC12CCC(C(=O)OC3CCCCC3)(OC1=O)C2(C)C` (stereo not drawn), for which the activity change, less the hit threshold is -26.6%.

As for `O=C(Nc1nc2c(Br)cc(Br)cc2c(=O)s1)C1CCC1`, the activity change, less the hit threshold is 9.5% (active).

On to `COc1ccc(/C=C/C(=O)Nc2ccccc2C(=O)O)cc1`, for which the activity change, less the hit threshold is -2.2%.

Take `O=C(N/N=C/C(Cl)=C/c1ccc([N+](=O)[O-])cc1)C(=O)Nc1ccc(C(=O)O)cc1`: the activity change, less the hit threshold is -18.4%. Under `c1ccc(CCCNc2ncnc3nc[nH]c23)cc1` stands 30.4% (active). Then `N#Cc1cccc(NC(=O)c2nc(-c3ccccc3)n(-c3ccccc3)n2)c1`, with -22.3%; and `O=C(Nn1cnnc1)c1ccncc1`, with -10.9%. Under `FC(F)c1nnc2c(Cl)cc(C(F)(F)F)cn12` stands -8%.

For the origin of these results see PubChem BioAssay AID1942 (Johns Hopkins Ion Channel Center, 2009).
